# Measles CPE: protection of cells from measles virus; Measles virus-infected cells, CPE protection, absorbance; protection (pct of control), % at 4 µM; 1.5% of 140,000 active; in the data active means protection mostly above about 24%, no sharp cut-off; inactive means mostly below about 26%
# MRP1 act: activators of MRP-1 | H69AR cells + doxorubicin, viability rescue, CellTiter-Glo | 0.61% of 140,000 active | viability increase, % at 10 µM;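 active means viability gain under doxorubicin at or above a set limit, the compound median plus 3 SD, cut at about 4.7% in these data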;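 further: MRP-1 overexpressing cells given doxorubicin 25 µM after compound pretreatment; 18-22 h compound pretreatment then 72 h with doxorubicin before readout; 0% = doxorubicin-only wells and 100% = vehicle-treated cells without doxorubicin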
# sEH inhibitor: soluble epoxide hydrolase (human) inhibition; recombinant human sEH enzymatic activity assay; inhibition, % at 2 µM; 0.34% of 91,000 active; in the data active means inhibition above about 80%
# Target sequence (P34913 whole entry, looked up): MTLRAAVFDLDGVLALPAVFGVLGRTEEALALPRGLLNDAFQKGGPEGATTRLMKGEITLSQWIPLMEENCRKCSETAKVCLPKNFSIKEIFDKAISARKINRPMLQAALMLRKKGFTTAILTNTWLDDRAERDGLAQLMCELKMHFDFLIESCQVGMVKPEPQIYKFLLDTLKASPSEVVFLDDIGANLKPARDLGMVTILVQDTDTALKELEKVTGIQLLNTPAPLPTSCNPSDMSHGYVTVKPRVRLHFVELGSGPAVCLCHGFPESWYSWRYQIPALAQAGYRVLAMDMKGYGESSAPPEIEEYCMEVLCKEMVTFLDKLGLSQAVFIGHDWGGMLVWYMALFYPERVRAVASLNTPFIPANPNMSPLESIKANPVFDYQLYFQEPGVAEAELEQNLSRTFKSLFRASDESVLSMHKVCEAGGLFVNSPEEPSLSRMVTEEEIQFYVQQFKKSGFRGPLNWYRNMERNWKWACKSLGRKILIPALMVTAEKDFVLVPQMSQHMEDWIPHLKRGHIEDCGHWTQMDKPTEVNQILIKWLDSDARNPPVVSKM
# MRP resist rev: MRP-mediated drug resistance reversal. differential viability (reversal), % at 10 µM. AID 602. 0.04% of 85,000 active. H69AR cells + 2 uM doxorubicin, CellTiter-Glo, 72 h;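 active means viability drop by adding the cancer drug above about 55%, with treated viability meeting a 40% cutoff, limit read from the data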;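 further: viability without doxorubicin minus viability with 2 µM doxorubicin for each compound; larger differential means the compound sensitizes cells more to doxorubicin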
# sEH activator: soluble epoxide hydrolase (human) activation; activation, % at 2 µM; purified human sEH enzymatic activity, activator screen; 0.04% of 91,000 active; P34913; in the data active means activation above about 37%
# sdo1 growth: compounds rescuing growth of sdo1-depleted yeast, bone marrow failure model. z-score at 10 µM. AID 817. 0.21% of 140,000 active. S. cerevisiae sdo1-depleted JHY4D growth rescue, OD600 30 h; active compounds read high; pdr5 snq2 efflux-pump mutant strain;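 active means z-score above 3 at both the 24 hr and the 30 hr optical density reads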;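 further: z-score against mean and SD of all compound wells on the same plate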
# * marks the source's active call; other numbers are inactive results; . = no result shown. A selection: hits, their analogues and other compounds. The true share with any hit is near 2.5%.
SMILES,Measles CPE,MRP1 act,sEH inhibitor,MRP resist rev,sEH activator,sdo1 growth
O=C(Nc1ccc(F)cc1)c1c(O)c2c(n(Cc3ccccc3)c1=O)CCCC2,2,9.0*,.,.,.,-1.5
COc1cc(OC)cc(-n2nc(C(=O)N3CCC4(CC3)OCCO4)c3ccccc3c2=O)c1,52*,-3,.,3,.,0.38
CC1=[N+]([O-])C2(N)CCc3nonc3C2(O)C1 (stereo not given),4,-2,.,5,.,-0.35
Cc1nnc(SCc2nc3ccccc3c(=O)n2-c2ccccc2Cl)n1N,11,-1,-1,6,6,0.84
Oc1cccc(/C=N/NP(=S)(c2ccccc2)c2ccccc2)c1,22,0,5,.,-4,-0.49
CC12CN3C(O)C(C)(C1)CC(C)(C2)C3O (stereo not given),11,0,-9,6,10,0.54
C1=C(CCNCc2ccccc2)CCCC1,35*,-1,20,.,-18,0.63
CCOC(=O)C(O)(c1ccc(NC(=O)NC2CCCCC2)cc1)C(F)(F)F (stereo not given),12,-3,95*,-5,-95,0.12
NC(=O)CN1CC(c2ccccc2)CC1=O (stereo not given),39*,-1,-15,0,16,1.3
C[C@H]1CCC[C@@H](O)CCC/C=C/c2cc(O)cc(O)c2C(=O)O1,117*,-2,5,2,-5,0.16
C[C@@H]1C(=O)O[C@@H]2[C@H](O)C34[C@@H]5OC(=O)C3(O[C@H]3OC(=O)[C@H](O)C34[C@H](C(C)(C)C)[C@H]5O)[C@@]12O (stereo not given in full),20*,-1,.,.,.,1.1
Cc1cc(OCC(=O)Nc2c(C)n(C)n(-c3ccccc3)c2=O)c2c3c(c(=O)oc2c1)CCC3,.,.,.,2,.,.
CCOC(=O)C(O)(c1ccc(N(C)C(=O)COc2ccccc2)cc1)C(F)(F)F (stereo not given),.,.,-4,.,2,.
Cc1ccc2nc3c(cc2c1)CC1(C(=O)N(C)C(=O)N(C)C1=O)C1CCCCN31 (stereo not given),34*,5.8*,-7,-16,5,-1.8
CN1CC=C2C(C#N)=C(N)C(C#N)(C#N)C(c3ccncc3)C2C1 (stereo not given),45*,-2,-1,-11,6,0.13
O=C(Cc1ccccc1)OCCN1CCCCC1,3,1,1,13,0,0.58
Cc1ccc(CNCCc2ccccc2F)cc1,3,-2,.,.,.,-0.12
CCc1sc(C(=O)N2CCC3(CC2)OCCO3)cc1Br,1,-4,.,6,.,0.01
CN(C)CCN=Cc1c(O)n(CCC2=CCCCC2)c(=O)[nH]c1=O,33*,0,7,4,-7,1.1
O=C(c1ccccc1)C(CN1CCCC1)c1ccccc1 (stereo not given),22*,-5,.,.,.,-1.6
Cc1sc2nc(COC(=O)Cc3ccccc3)[nH]c(=O)c2c1C,15,0,18,-8,-20,-1.1
CCNC(=O)NC(=O)C(C)OC(=O)c1c(C)nn(Cc2ccccc2Cl)c1Cl (stereo not given),7,1,.,.,.,-0.46
CCC(CC)NC1CCCCC1OC (stereo not given),26*,-1,.,.,.,0.1
O=c1[nH]c(=O)n(CCC2=CCCCC2)c(O)c1C=NCCCn1ccnc1,12,-4,25,15,-25,-0.66
CCCCN1C(=O)NC(=O)/C(=C/c2cnc(SC)nc2)C1=O,51*,-1,-4,.,4,-0.18
SMILES,Measles CPE,MRP1 act,sEH inhibitor,MRP resist rev,sEH activator,sdo1 growth
O=C(NCc1ccc(C(=O)N2CCC3(CC2)OCCO3)cc1)c1cccc(Br)c1,26*,-2,19,-7,-18,0.65
CCn1c(O)c(C(c2ccccn2)c2c(O)n(CC)c(=S)[nH]c2=O)c(=O)[nH]c1=S,3,-2,-11,.,8,0.26
COc1ccc(NC(c2ccccc2)P(=O)(Oc2ccccc2)Oc2ccccc2)cc1 (stereo not given),10,-3,.,.,.,0.61
O=C(COc1ccc(Br)cc1)N1CCN(C2CCCC2)CC1,12,7.6*,-7,12,7,-1.7
O=C(Nc1cccnc1)c1c(O)c2c(n(Cc3ccccc3)c1=O)CCCC2,16,2,.,-5,.,-1.1
CN(C)C(=O)Oc1ccc(OC(=O)c2ccccc2)cc1,11,8.2*,11,-27,-6,-0.09
CC[N+](C)(CC)CCCOC(=O)C(O)(c1ccccc1)C1CCCCC1 (stereo not given),32*,-2,5,-13,-2,1.7
